Records with an inconclusive call do not appear. Values without a mark were called inactive. Active and inactive are the calls of the source. Calls come from the whole dose curve; as a rule, active = well fitted inhibition curve with a large enough effect; inconclusive = small, poorly fitted or top-dose-only effect; inactive = flat fitted curve, though single readings scatter.
The compounds below were run against Voltage-gated inwardly rectifying potassium channel KCNH2 (Homo sapiens) (UniProt Q12809) (assay: qHTS Assay for Small Molecule Inhibitors of the Human hERG Channel Activity (AID 588834;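 note: top concentration of the series differs between compounds; % is set by controls: 0 for no effect and ±100 for the full control effect; lower thallium flux fluorescence means stronger hERG block; nearly all actives have a fitted effect of over 50% in size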)). Details: U2OS BacMam hERG, FluxOR thallium flux fluorescence; series mostly up to 46.1 µM; activity change, negative = inhibition: at the top concentration.
Chain of Voltage-gated inwardly rectifying potassium channel KCNH2 (Homo sapiens) (Q12809 whole entry, looked up): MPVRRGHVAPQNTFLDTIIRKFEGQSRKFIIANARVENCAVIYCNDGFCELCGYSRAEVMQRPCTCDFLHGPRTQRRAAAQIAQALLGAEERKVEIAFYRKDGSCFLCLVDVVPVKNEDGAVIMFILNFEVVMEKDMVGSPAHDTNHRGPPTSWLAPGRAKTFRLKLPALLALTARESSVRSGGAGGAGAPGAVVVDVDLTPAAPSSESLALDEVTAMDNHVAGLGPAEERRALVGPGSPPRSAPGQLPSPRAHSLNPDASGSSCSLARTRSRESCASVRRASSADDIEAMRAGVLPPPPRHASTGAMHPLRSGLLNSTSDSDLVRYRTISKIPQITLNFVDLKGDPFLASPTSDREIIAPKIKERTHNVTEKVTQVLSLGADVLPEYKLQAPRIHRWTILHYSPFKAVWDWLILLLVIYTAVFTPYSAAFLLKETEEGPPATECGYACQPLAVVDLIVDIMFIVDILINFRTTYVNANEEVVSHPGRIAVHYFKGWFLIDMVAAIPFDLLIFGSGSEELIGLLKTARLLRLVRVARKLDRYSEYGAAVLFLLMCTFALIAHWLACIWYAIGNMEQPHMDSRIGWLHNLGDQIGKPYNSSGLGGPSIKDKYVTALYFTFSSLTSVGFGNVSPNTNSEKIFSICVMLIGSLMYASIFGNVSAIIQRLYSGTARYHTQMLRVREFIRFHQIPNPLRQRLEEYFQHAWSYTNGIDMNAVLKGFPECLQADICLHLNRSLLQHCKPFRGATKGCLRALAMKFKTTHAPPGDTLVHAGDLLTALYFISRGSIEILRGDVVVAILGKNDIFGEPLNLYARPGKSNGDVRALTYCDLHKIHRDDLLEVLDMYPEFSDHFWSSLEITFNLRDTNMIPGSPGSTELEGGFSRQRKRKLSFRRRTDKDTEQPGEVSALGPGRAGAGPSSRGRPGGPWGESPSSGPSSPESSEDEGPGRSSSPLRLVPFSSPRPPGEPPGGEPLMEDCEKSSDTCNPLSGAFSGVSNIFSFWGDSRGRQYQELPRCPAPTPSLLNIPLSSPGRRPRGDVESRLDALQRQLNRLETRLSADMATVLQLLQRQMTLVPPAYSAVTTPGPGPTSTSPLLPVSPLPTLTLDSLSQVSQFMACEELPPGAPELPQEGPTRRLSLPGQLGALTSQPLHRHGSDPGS
Procedure, shortened: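 Concentration-response qHTS measuring drop in thallium-sensitive dye signal. U2OS cells carrying BacMam hERG; compound exposure ~10 min, then stimulation buffer and 2 min read at 1 sec intervals.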
With `COc1c2c(cc3c1OCO3)CCN(C)C2` the “activity change, negative = inhibition” value was 6.16% [at 20.6 µM]. With `CN1C(=O)NC(=O)C(C)(C2=CCCCC2)C1=O` (stereo unspecified) the Potency was “inactive”. `C[C@]12CC[C@@H]3c4ccc(OC(=O)N(CCCl)CCCl)cc4CC[C@H]3[C@@H]1CC[C@@H]2O` was tested, and the “activity change, negative = inhibition” value was 8.46%. In the case of `NC(=O)c1cc([N+](=O)[O-])cc([N+](=O)[O-])c1`, the “activity change, negative = inhibition” value is reported as 1.15%. With `CCC1(CC)C(=O)C=CNC1=O` the “activity change, negative = inhibition” value was 5.99%. In the case of `COc1cccc([C@@]2(O)CCCC[C@@H]2CN(C)C)c1`, the “activity change, negative = inhibition” value is reported as 10.3%. `c1ccc2c(c1)sc1ccccc12` was tested, and the “activity change, negative = inhibition” value was 136%. For `Cc1nnc2n1-c1ccc(Cl)cc1C(c1ccccc1)=NC2`, the “activity change, negative = inhibition” value was 12.7%.

These compounds were tested against Luciferin 4-monooxygenase (Photinus pyralis) (UniProt P08659) (assay: Biochemical firefly luciferase enzyme assay for NPC (AID 624030; note: nearly all actives have a fitted effect of over 70% in size; note: potency is the fitted concentration of half-maximal effect;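 for activity change, negative = inhibition: purified P. pyralis luciferase at 10 nM with luciferin and ATP substrate; 0% = DMSO and -100% = full luciferase inhibition by PTC124 control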)). Details: purified P. pyralis luciferase, luminescence, 5 min; series mostly up to 58.6 µM; activity change, negative = inhibition: at the top concentration.
Chain of Luciferin 4-monooxygenase (Photinus pyralis) (P08659 whole entry, looked up): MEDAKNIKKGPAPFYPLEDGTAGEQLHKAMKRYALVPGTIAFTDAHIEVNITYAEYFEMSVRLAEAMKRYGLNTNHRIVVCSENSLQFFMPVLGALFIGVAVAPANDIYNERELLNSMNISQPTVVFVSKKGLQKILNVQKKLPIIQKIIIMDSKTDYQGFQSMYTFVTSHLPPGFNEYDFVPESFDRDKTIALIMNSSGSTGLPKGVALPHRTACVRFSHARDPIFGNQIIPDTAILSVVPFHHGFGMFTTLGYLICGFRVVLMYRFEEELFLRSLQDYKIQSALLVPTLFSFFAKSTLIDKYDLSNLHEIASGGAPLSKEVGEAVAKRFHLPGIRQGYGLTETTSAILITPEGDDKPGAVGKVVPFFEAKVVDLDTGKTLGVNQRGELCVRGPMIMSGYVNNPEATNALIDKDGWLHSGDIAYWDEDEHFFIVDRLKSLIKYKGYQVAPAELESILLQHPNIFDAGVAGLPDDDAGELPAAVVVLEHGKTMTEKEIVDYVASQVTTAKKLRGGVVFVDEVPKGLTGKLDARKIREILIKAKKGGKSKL
Procedure, shortened: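 Counter-screen for direct inhibition of the luciferase enzyme by approved-drug library compounds, run at 10 nM enzyme in 50 mM Tris acetate (final). Luminescence was read within 5 min of enzyme-buffer addition and normalized to PTC124 versus DMSO (0%).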
With `CCN(CC)C(=O)[C@@H]1C=C2c3cccc4[nH]cc(c34)C[C@H]2N(C)C1` the Potency was “inactive”. For `CN(C)CCc1c[nH]c2cccc(OP(=O)(O)O)c12`, the “activity change, negative = inhibition” value was -5.24% [at 123 µM]. For `CCN(CC)CCc1c[nH]c2ccccc12`, the “activity change, negative = inhibition” value was -1.42% [at 215 µM]. With `COc1cc(CCN)cc(OC)c1OC` the “activity change, negative = inhibition” value was 0.77% [at 123 µM]. `COc1c2c(cc3c1OCO3)CCN(C)C2` was tested, and the “activity change, negative = inhibition” value was -3.98% [at 24.9 µM]. With `CNCC(=O)c1ccc(O)c(O)c1` the “activity change, negative = inhibition” value was -1.87%. With `CCCN(CCC)C(=O)Cc1c(-c2ccc(Cl)cc2)nc2ccc(Cl)cn12` the “activity change, negative = inhibition” value was -0.0589%. In the case of `CC(Cc1ccccc1)NCCn1cnc2c1c(=O)n(C)c(=O)n2C` (stereo unspecified), the “activity change, negative = inhibition” value is reported as -0.876% [at 123 µM]. In the case of `CN1C(=O)NC(=O)C(C)(C2=CCCCC2)C1=O` (stereo unspecified), the Potency is reported as “inactive”. For `CC(C)(C)c1ccc(O)cc1`, the “activity change, negative = inhibition” value was -2.4%. In the case of `c1ccc(CN2CCNCC2)cc1`, the “activity change, negative = inhibition” value is reported as -4.43% [at 215 µM]. For `CCN[C@@H](C)Cc1cccc(C(F)(F)F)c1`, the “activity change, negative = inhibition” value was -0.498% [at 123 µM]. For `NC(=O)c1cc([N+](=O)[O-])cc([N+](=O)[O-])c1`, the “activity change, negative = inhibition” value was -12.7%. With `C[C@]12CC[C@@H]3c4ccc(OC(=O)N(CCCl)CCCl)cc4CC[C@H]3[C@@H]1CC[C@@H]2OP(=O)(O)O` the “activity change, negative = inhibition” value was -14%. `C[C@]12CCC(=O)C=C1CC[C@@H]1[C@H]3CC[C@](C)(O)[C@@]3(C)CC[C@@H]12` was tested, and the “activity change, negative = inhibition” value was -4.23% [at 123 µM]. For `CCC1(CC)C(=O)C=CNC1=O`, the “activity change, negative = inhibition” value was 0.285%. In the case of `CN1C(=O)C(O)N=C(c2ccccc2)c2cc(Cl)ccc21` (stereo unspecified), the “activity change, negative = inhibition” value is reported as -0.128%. For `COc1cccc([C@@]2(O)CCCC[C@@H]2CN(C)C)c1`, the “activity change, negative = inhibition” value was -4.59%. With `COc1cccc(C(=O)CCN[C@@H](C)[C@H](O)c2ccccc2)c1` the “activity change, negative = inhibition” value was -13.9%. For `O=C1Nc2ccc(Cl)cc2C(c2ccccc2Cl)=NC1O` (stereo unspecified), the “activity change, negative = inhibition” value was 1.56%. `CCc1cc2c(s1)-n1c(C)nnc1CN=C2c1ccccc1Cl` was tested, and the “activity change, negative = inhibition” value was -1.85%. With `CN1C(=O)COc2c(C(=O)NC3CN4CCC3CC4)cc(Cl)cc21` (stereo unspecified) the “activity change, negative = inhibition” value was 2.34%. In the case of `Clc1cccc(SC2CCNCC2)n1`, the “activity change, negative = inhibition” value is reported as -6.12%. `C[C@H](N)C(=O)c1ccccc1` was tested, and the Potency was “inactive”. With `COc1ccc2c(c1OC)C(=O)O[C@H]2[C@@H]1c2cc3c(cc2CCN1C)OCO3` the “activity change, negative = inhibition” value was -0.127%. `O=C1Nc2ccc(Cl)cc2C(c2ccccc2)=NC1O` (stereo unspecified) was tested, and the Potency was “inactive”. For `O=C(Nc1ccc(Br)cc1)c1cc(Br)cc(Br)c1O`, the Potency was 11.4 µM (active). In the case of `O=c1oc2ccccc2c(O)c1Cc1c(O)c2ccccc2oc1=O`, the “activity change, negative = inhibition” value is reported as -15.9% [at 24.9 µM]. In the case of `COC(=O)C(Cl)C(=O)OC`, the “activity change, negative = inhibition” value is reported as 0.465%. With `Cc1nnc2n1-c1ccc(Cl)cc1C(c1ccccc1)=NC2` the “activity change, negative = inhibition” value was 6.28%. In the case of `CCN[C@@H](C)Cc1ccccc1`, the “activity change, negative = inhibition” value is reported as 3.62% [at 123 µM]. With `Cc1ncsc1CCCl` the “activity change, negative = inhibition” value was 2.21%. With `COc1cc(CC(C)N)cc(OC)c1OC` (stereo unspecified) the “activity change, negative = inhibition” value was 1.16% [at 123 µM].

Source: PubChem BioAssay (NCATS)
